Measured values published in the supplement of paper PMC12282887.
± gives the standard deviation of the averaged measurements.

What was measured:
Test in all cases: promoter activity interaction Z-score (Lux/OD deviation from empty-vector control); higher = stronger promoter induction by the compound
[1] = tested on: E. coli BW25113 acrABp lux reporter
Outline: (§1)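 E. coli BW25113 luxCDABE reporter strains grew at 37°C in 40 µl LB Lennox in 384-well plates, with OD600 and luminescence read every 30 min for 12 h. After integration over 0–8 h for wild type or 1–9 h for deletion strains, wells under 10% of the median growth value were removed. Each score is the Z-transformed residual of growth-normalised luminescence fitted against a control.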

[2] = tested on: E. coli BW25113 micFp lux reporter
Outline: as §1

[3] = tested on: E. coli BW25113 ompFp lux reporter
Outline: as §1

[4] = tested on: E. coli BW25113 robp lux reporter
Outline: as §1

[5] = tested on: E. coli BW25113 soxSp lux reporter
Outline: as §1

[6] = tested on: E. coli BW25113 tolCp lux reporter
Outline: as §1

[7] = 13.5 µg/ml, genetic background: wild type
[8] = 13.5 µg/ml, genetic background: ΔmarA
[9] = 13.5 µg/ml, genetic background: Δrob
[10] = 13.5 µg/ml, genetic background: ΔsoxS
[11] = 26.9 µg/ml, genetic background: wild type
[12] = 26.9 µg/ml, genetic background: ΔmarA
[13] = 26.9 µg/ml, genetic background: Δrob
[14] = 26.9 µg/ml, genetic background: ΔsoxS
[15] = 53.9 µg/ml, genetic background: wild type
[16] = 53.9 µg/ml, genetic background: ΔmarA
[17] = 53.9 µg/ml, genetic background: Δrob
[18] = 53.9 µg/ml, genetic background: ΔsoxS
[19] = 107.7 µg/ml, genetic background: wild type
[20] = 107.7 µg/ml, genetic background: ΔmarA
[21] = 107.7 µg/ml, genetic background: Δrob
[22] = 107.7 µg/ml, genetic background: ΔsoxS

With `CC(=O)O[C@H]1C[C@@]2(C)[C@@H](C[C@@H](O)[C@H]3[C@@]4(C)CC[C@@H](O)[C@@H](C)[C@@H]4CC[C@@]32C)/C1=C(\CCC=C(C)C)C(=O)O` [Fusidic acid] the “promoter activity interaction Z-score” value [1, 7] was -0.2451 ± 0.00049, the “promoter activity interaction Z-score” value [1, 8] was 0.318 ± 0.51 and the “promoter activity interaction Z-score” value [1, 9] was 0.252 ± 0.008. For the same molecule, the “promoter activity interaction Z-score” value [1, 10] was 0.129 ± 0.4, the “promoter activity interaction Z-score” value [1, 11] was 0.0211 ± 0.13 and the “promoter activity interaction Z-score” value [1, 12] was 0.239 ± 0.78. For the same molecule, the “promoter activity interaction Z-score” value [1, 13] was 0.206 ± 0.18, the “promoter activity interaction Z-score” value [1, 14] was 0.227 ± 0.21 and the “promoter activity interaction Z-score” value [1, 15] was 0.215 ± 0.26. For the same molecule, the “promoter activity interaction Z-score” value [1, 16] was -0.794 ± 0.83, the “promoter activity interaction Z-score” value [1, 17] was 0.292 ± 0.025 and the “promoter activity interaction Z-score” value [1, 18] was 0.624 ± 0.086. The “promoter activity interaction Z-score” value [1, 19] was 0.448 ± 0.38, the “promoter activity interaction Z-score” value [1, 20] was -0.757 ± 0.87 and the “promoter activity interaction Z-score” value [1, 21] was 0.221 ± 0.22. The “promoter activity interaction Z-score” value [1, 22] was 0.66 ± 0.14, the “promoter activity interaction Z-score” value [2, 7] was -0.214 ± 0.048 and the “promoter activity interaction Z-score” value [2, 8] was -0.0141 ± 0.037. For the same molecule, the “promoter activity interaction Z-score” value [2, 9] was -0.006 ± 0.044, the “promoter activity interaction Z-score” value [2, 10] was -0.317 ± 0.02 and the “promoter activity interaction Z-score” value [2, 11] was -0.0316 ± 0.083. For the same molecule, the “promoter activity interaction Z-score” value [2, 12] was 0.0308 ± 0.044, the “promoter activity interaction Z-score” value [2, 13] was 0.011 ± 0.0025 and the “promoter activity interaction Z-score” value [2, 14] was -0.033 ± 0.14. For the same molecule, the “promoter activity interaction Z-score” value [2, 15] was 0.0882 ± 0.31, the “promoter activity interaction Z-score” value [2, 16] was -0.146 ± 0.084 and the “promoter activity interaction Z-score” value [2, 17] was 0.0235 ± 0.18. For the same molecule, the “promoter activity interaction Z-score” value [2, 18] was 0.413 ± 0.28, the “promoter activity interaction Z-score” value [2, 19] was -0.681 ± 0.064 and the “promoter activity interaction Z-score” value [2, 20] was -0.356 ± 0.068. The “promoter activity interaction Z-score” value [2, 21] was -0.293 ± 0.013, the “promoter activity interaction Z-score” value [2, 22] was -0.184 ± 0.18 and the “promoter activity interaction Z-score” value [3, 7] was -0.312 ± 0.41. For the same molecule, the “promoter activity interaction Z-score” value [3, 8] was 0.0814 ± 0.3, the “promoter activity interaction Z-score” value [3, 9] was 0.107 ± 0.54 and the “promoter activity interaction Z-score” value [3, 10] was -0.462 ± 0.18. For the same molecule, the “promoter activity interaction Z-score” value [3, 11] was -0.129 ± 0.58, the “promoter activity interaction Z-score” value [3, 12] was 0.219 ± 0.59 and the “promoter activity interaction Z-score” value [3, 13] was 0.223 ± 0.2. The “promoter activity interaction Z-score” value [3, 14] was -0.211 ± 0.02, the “promoter activity interaction Z-score” value [3, 15] was -0.237 ± 0.057 and the “promoter activity interaction Z-score” value [3, 16] was -0.149 ± 0.12. For the same molecule, the “promoter activity interaction Z-score” value [3, 17] was -0.602 ± 0.36, the “promoter activity interaction Z-score” value [3, 18] was -0.00876 ± 0.4 and the “promoter activity interaction Z-score” value [3, 19] was -1.9 ± 0.91. The “promoter activity interaction Z-score” value [3, 20] was -1.77 ± 0.15, the “promoter activity interaction Z-score” value [3, 21] was -2.39 ± 0.61 and the “promoter activity interaction Z-score” value [3, 22] was -1.36 ± 0.43. The “promoter activity interaction Z-score” value [4, 7] was -0.978 ± 0.39, the “promoter activity interaction Z-score” value [4, 8] was -0.301 ± 0.26 and the “promoter activity interaction Z-score” value [4, 9] was 0.242 ± 0.41. For the same molecule, the “promoter activity interaction Z-score” value [4, 10] was -0.23 ± 0.61, the “promoter activity interaction Z-score” value [4, 11] was -0.593 ± 0.31 and the “promoter activity interaction Z-score” value [4, 12] was -0.113 ± 0.0094. The “promoter activity interaction Z-score” value [4, 13] was 0.3 ± 0.32, the “promoter activity interaction Z-score” value [4, 14] was 0.424 ± 1.6 and the “promoter activity interaction Z-score” value [4, 15] was -1.1 ± 0.35. For the same molecule, the “promoter activity interaction Z-score” value [4, 16] was -0.572 ± 0.84, the “promoter activity interaction Z-score” value [4, 17] was -0.82 ± 0.47 and the “promoter activity interaction Z-score” value [4, 18] was -0.24 ± 0.27. The “promoter activity interaction Z-score” value [4, 19] was -2.27 ± 0.22, the “promoter activity interaction Z-score” value [4, 20] was -1.34 ± 0.73 and the “promoter activity interaction Z-score” value [4, 21] was -1.46 ± 0.021. For the same molecule, the “promoter activity interaction Z-score” value [4, 22] was -1.76 ± 0.91, the “promoter activity interaction Z-score” value [5, 7] was -0.189 ± 0.017 and the “promoter activity interaction Z-score” value [5, 8] was 0.127 ± 0.11. The “promoter activity interaction Z-score” value [5, 9] was 0.138 ± 0.11, the “promoter activity interaction Z-score” value [5, 10] was 0.0742 ± 0.26 and the “promoter activity interaction Z-score” value [5, 11] was -0.0314 ± 0.05. For the same molecule, the “promoter activity interaction Z-score” value [5, 12] was 0.331 ± 0.089, the “promoter activity interaction Z-score” value [5, 13] was 0.221 ± 0.14 and the “promoter activity interaction Z-score” value [5, 14] was 0.0543 ± 0.37. For the same molecule, the “promoter activity interaction Z-score” value [5, 15] was 0.0312 ± 0.095, the “promoter activity interaction Z-score” value [5, 16] was 0.0894 ± 0.086 and the “promoter activity interaction Z-score” value [5, 17] was 0.0824 ± 0.045. The “promoter activity interaction Z-score” value [5, 18] was 0.2418 ± 0.00036, the “promoter activity interaction Z-score” value [5, 19] was 0.133 ± 0.093 and the “promoter activity interaction Z-score” value [5, 20] was 0.303 ± 0.013. For the same molecule, the “promoter activity interaction Z-score” value [5, 21] was 0.683 ± 0.014, the “promoter activity interaction Z-score” value [5, 22] was 1.13 ± 0.34 and the “promoter activity interaction Z-score” value [6, 7] was 0.0553 ± 0.57. The “promoter activity interaction Z-score” value [6, 8] was 0.818 ± 0.39, the “promoter activity interaction Z-score” value [6, 9] was 0.166 ± 0.013 and the “promoter activity interaction Z-score” value [6, 10] was 0.269 ± 0.96. For the same molecule, the “promoter activity interaction Z-score” value [6, 11] was -0.129 ± 0.34, the “promoter activity interaction Z-score” value [6, 12] was 0.688 ± 0.72 and the “promoter activity interaction Z-score” value [6, 13] was -0.187 ± 0.52. The “promoter activity interaction Z-score” value [6, 14] was 0.868 ± 0.14, the “promoter activity interaction Z-score” value [6, 15] was 0.388 ± 0.25 and the “promoter activity interaction Z-score” value [6, 16] was -0.396 ± 0.26. The “promoter activity interaction Z-score” value [6, 17] was -0.151 ± 1.6, the “promoter activity interaction Z-score” value [6, 18] was -0.374 ± 0.68 and the “promoter activity interaction Z-score” value [6, 19] was -1.44 ± 0.11. For the same molecule, the “promoter activity interaction Z-score” value [6, 20] was -0.24 ± 0.18, the “promoter activity interaction Z-score” value [6, 21] was -0.656 ± 0.49 and the “promoter activity interaction Z-score” value [6, 22] was 0.133 ± 0.45.
